From publication PMC8384837, “Expanding the binding specificity for RNA recognition by a PUF domain”
Numbering of substitutions follows the chain as printed.

How the values were obtained:
Assay in all cases: yeast three-hybrid, YBZ-1, SC-Leu-His + 0.5 mM 3-AT, 4 days
Details in all cases: tags: N-Gal4 AD-HA kept; label: inside an RPR1-promoter hybrid RNA with tandem MS2 sites; ssRNA
[1] = target: PUM1 PUF domain R8-RFQ (Homo sapiens, UniProt Q14671 828-1176, N1122R;Y1123F)
Summary of the method: (§1)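 Pumilio-1 PUF domain libraries, randomized at the three base-contacting residues of each repeat, were co-expressed with matching RNA elements from a centromeric plasmid in strain YBZ-1, which carries a LexA–MS2 coat fusion and a HIS3 reporter. Transformants grew for four days on SC-Leu (input) or on SC-Leu-His + 0.5 mM 3-AT (selection), and the repeat regions were PCR-amplified and Illumina-sequenced. The interaction score is the log change in variant frequency from input to selection. That logarithm is base 2, with a pseudocount of 1 where a variant was absent.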

[2] = target: PUM1 PUF domain R5-KRL (Homo sapiens, UniProt Q14671 828-1176, C1007K;Q1011L)
Summary of the method: as §1

[3] = target: PUM1 PUF domain R7-RRE (Homo sapiens, UniProt Q14671 828-1176, S1079R;N1080R)
Summary of the method: as §1

[4] = target: PUM1 PUF domain R4-PYV (Homo sapiens, UniProt Q14671 828-1176, N971P;H972Y;Q975V)
Summary of the method: as §1

[5] = target: PUM1 PUF domain R4-EHF (Homo sapiens, UniProt Q14671 828-1176, N971E;Q975F)
Summary of the method: as §1

[6] = target: PUM1 PUF domain R3-DYA (Homo sapiens, UniProt Q14671 828-1176, C935D;R936Y;Q939A)
Summary of the method: as §1

[7] = target: PUM1 PUF domain R5-KDR (Homo sapiens, UniProt Q14671 828-1176, C1007K;R1008D;Q1011R)
Summary of the method: as §1

[8] = target: PUM1 PUF domain R5-RMD (Homo sapiens, UniProt Q14671 828-1176, C1007R;R1008M;Q1011D)
Summary of the method: as §1

[9] = target: T1, PUM1 PUF domain R6-VYC (Homo sapiens, UniProt Q14671 828-1176, N1043V;Q1047C)
T1 sequence: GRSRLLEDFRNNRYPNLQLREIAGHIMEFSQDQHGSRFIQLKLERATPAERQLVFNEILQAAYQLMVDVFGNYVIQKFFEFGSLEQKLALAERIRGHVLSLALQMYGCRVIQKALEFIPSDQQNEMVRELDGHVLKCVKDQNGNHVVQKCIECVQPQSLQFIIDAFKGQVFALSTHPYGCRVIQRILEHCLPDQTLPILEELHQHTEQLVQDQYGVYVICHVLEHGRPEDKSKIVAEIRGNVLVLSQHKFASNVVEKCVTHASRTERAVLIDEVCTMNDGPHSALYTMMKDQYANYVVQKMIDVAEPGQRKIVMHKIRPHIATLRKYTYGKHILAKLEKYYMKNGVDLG
Summary of the method: as §1

[10] = target: T2, PUM1 PUF domain R6-DFQ (Homo sapiens, UniProt Q14671 828-1176, N1043D;Y1044F)
T2 sequence: T1 sequence with V216D, Y217F, C220Q
Summary of the method: as §1

“GGCUAGAACUAGUGGAUCCCCCGGCGCCCGGCGGCUCGAGCCCGGGUAAGGGUAAAUAGUCUGCAUGCCGCCGGGCGCCAUGCCUGCAGGUCGACUCUAGAAAACAUG” was tested. Which binding signal [1] did it give?
The binding signal was 2.44 log2 enrichment (interaction score).

Which binding signal [2] does the source give for “GGCUAGAACUAGUGGAUCCCCCGGCGCCCGGCGGCUCGAGCCCGGGUAAGUGUGAAUAGUCUGCAUGCCGCCGGGCGCCAUGCCUGCAGGUCGACUCUAGAAAACAUG” here?
Its binding signal is 0.47 log2 enrichment (interaction score).

“GGCUAGAACUAGUGGAUCCCCCGGCGCCCGGCGGCUCGAGCCCGGGUAAGUCUAAAUAGUCUGCAUGCCGCCGGGCGCCAUGCCUGCAGGUCGACUCUAGAAAACAUG” was tested. Which binding signal [3] did it give?
The binding signal was 3.75 log2 enrichment (interaction score).

Which binding signal [4] does the source give for “GGCUAGAACUAGUGGAUCCCCCGGCGCCCGGCGGCUCGAGCCCGGGUAAGUGUAUAUAGUCUGCAUGCCGCCGGGCGCCAUGCCUGCAGGUCGACUCUAGAAAACAUG” here?
Its binding signal is 7.86 log2 enrichment (interaction score).

What about the binding signal [5] of the same sequence?
Its binding signal is 5.95 log2 enrichment (interaction score).

Which binding signal [4] does the source give for “GGCUAGAACUAGUGGAUCCCCCGGCGCCCGGCGGCUCGAGCCCGGGUAAGUGUACAUAGUCUGCAUGCCGCCGGGCGCCAUGCCUGCAGGUCGACUCUAGAAAACAUG” here?
The binding signal was 6.43 log2 enrichment (interaction score).

“GGCUAGAACUAGUGGAUCCCCCGGCGCCCGGCGGCUCGAGCCCGGGUAAGUGUAAGUAGUCUGCAUGCCGCCGGGCGCCAUGCCUGCAGGUCGACUCUAGAAAACAUG” was tested. Which binding signal [6] did it give?
The binding signal was 1.16 log2 enrichment (interaction score).

With “GGCUAGAACUAGUGGAUCCCCCGGCGCCCGGCGGCUCGAGCCCGGGUAAGUGUCAAUAGUCUGCAUGCCGCCGGGCGCCAUGCCUGCAGGUCGACUCUAGAAAACAUG” as the sequence, how does the binding signal [7] read?
The binding signal was 4.77 log2 enrichment (interaction score).

What about the binding signal [2] of the same sequence?
Its binding signal is 3.16 log2 enrichment (interaction score).

And the binding signal [8]?
The binding signal was 4.23 log2 enrichment (interaction score).

With “GGCUAGAACUAGUGGAUCCCCCGGCGCCCGGCGGCUCGAGCCCGGGUAAGUGAAAAUAGUCUGCAUGCCGCCGGGCGCCAUGCCUGCAGGUCGACUCUAGAAAACAUG” as the sequence, how does the binding signal [9] read?
Its binding signal is 6.26 log2 enrichment (interaction score).

With “GGCUAGAACUAGUGGAUCCCCCGGCGCCCGGCGGCUCGAGCCCGGGUAAGCGUAAAUAGUCUGCAUGCCGCCGGGCGCCAUGCCUGCAGGUCGACUCUAGAAAACAUG” as the sequence, how does the binding signal [1] read?
Its binding signal is 5.63 log2 enrichment (interaction score).

Which binding signal [7] does the source give for “GGCUAGAACUAGUGGAUCCCCCGGCGCCCGGCGGCUCGAGCCCGGGUAAGUGUUAAUAGUCUGCAUGCCGCCGGGCGCCAUGCCUGCAGGUCGACUCUAGAAAACAUG” here?
The binding signal was 2.77 log2 enrichment (interaction score).

And the binding signal [2]?
The binding signal was 3 log2 enrichment (interaction score).

For “GGCUAGAACUAGUGGAUCCCCCGGCGCCCGGCGGCUCGAGCCCGGGUAAGUGUAAAUAGUCUGCAUGCCGCCGGGCGCCAUGCCUGCAGGUCGACUCUAGAAAACAUG”, which binding signal [1] is on record?
The binding signal was 2.11 log2 enrichment (interaction score).

What about the binding signal [6] of the same sequence?
Its binding signal is 5.02 log2 enrichment (interaction score).

And the binding signal [4]?
The binding signal was 5.22 log2 enrichment (interaction score).

What about the binding signal [2] of the same sequence?
Its binding signal is 1.09 log2 enrichment (interaction score).

What about the binding signal [10] of the same sequence?
The binding signal was 8.15 log2 enrichment (interaction score).
